PubChem BioAssay (NCI)
Compounds without any hit were thinned out: in the full panel of roughly 83,000, 20% have a hit.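 Cells were grown in 96-well plates and exposed to the test compound at a single concentration for 48 hours; results are reported as percent growth, with values below 10 considered active.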 Values without a mark were called inactive. Activity calls are given as the source filed them.

How the values were obtained:
Experiment in all cases: NCI-60 one-dose screen, 48 h (100 = growth as untreated, 0 = no growth, -100 = all killed)
Details in all cases: 10 µM unless noted
NCI-H23 lung = system: NCI-H23 lung
NCI-H226 lung = system: NCI-H226 lung
NCI-H322M lung = system: NCI-H322M lung
HOP-62 NSCLC = system: HOP-62 NSCLC
NCI-H460 lung = system: NCI-H460 lung
HOP-92 NSCLC = system: HOP-92 NSCLC
NCI-H522 lung = system: NCI-H522 lung
A549/ATCC NSCLC = system: A549/ATCC NSCLC
786-0 renal = system: 786-0 renal
COLO 205 colon = system: COLO 205 colon
DU-145 prostate = system: DU-145 prostate
K-562 leukemia = system: K-562 leukemia
MALME-3M melanoma = system: MALME-3M melanoma
MDA-MB-231 breast = system: MDA-MB-231 breast
RXF 393 renal = system: RXF 393 renal
SF-268 CNS = system: SF-268 CNS
SF-295 CNS = system: SF-295 CNS
SF-539 CNS = system: SF-539 CNS
UACC-257 melanoma = system: UACC-257 melanoma
M14 melanoma = system: M14 melanoma

Compound | growth (NCI-H23 lung) | growth (NCI-H226 lung) | growth (NCI-H322M lung) | growth (HOP-62 NSCLC) | growth (NCI-H460 lung) | growth (HOP-92 NSCLC) | growth (NCI-H522 lung) | growth (A549/ATCC NSCLC) | growth (786-0 renal) | growth (COLO 205 colon) | growth (DU-145 prostate) | growth (K-562 leukemia) | growth (MALME-3M melanoma) | growth (MDA-MB-231 breast) | growth (RXF 393 renal) | growth (SF-268 CNS) | growth (SF-295 CNS) | growth (SF-539 CNS) | growth (UACC-257 melanoma) | growth (M14 melanoma)
O=C1Nc2cc(-c3ccc(NS(=O)(=O)c4ccccc4)cc3)ccc2/C1=C/c1ccc[nH]1 | 29.9% | 65.9% | 49.6% | 106% | 11.4% | 95.7% | 76.4% | 86.6% | 108% | 125% | 31.8% | 61% | 85.5% | 62.9% | 104% | 92.1% | 98.7% | 76.2% | 110% | 90.1%
CCNC(=O)Oc1ccc(/C(=C(\C)c2ccccc2)c2ccc(OCCCN(C)C)cc2)cc1 | 75.8% | 99.2% | 80.7% | 87.4% | 87.1% | 69.4% | 86.4% | 78.9% | 64.2% | 54.5% | 92.5% | 14.4% | 40.9% | 76.6% | 76.1% | 72.1% | 52.4% | 65.8% | 3.23% (active) | 19.7%
N#C/C(=C\c1ccc(Cl)cc1)n1nnc2cc(F)c(F)cc21 | 30% | 83.8% | 33.9% | 59.1% | -22.2% (active) | 5.41% (active) | 3.72% (active) | 32.8% | 14.7% | 8.61% (active) | 14% | 11.5% | 14.8% | 11.9% | -18.6% (active) | 35.7% | 86% | 3.56% (active) | 27.7% | 11.1%
CC1(C)CC[C@]23CC[C@]4(C)[C@H](CC[C@@H]5[C@@]6(C)CCCNC(C)(C)[C@@H]6CC[C@]54C)[C@H]2[C@H]1OC3 | 41.2% | 34.8% | -21.4% (active) | 27.7% | -60.6% (active) | -37.2% (active) | 9.35% (active) | -45.6% (active) | -96.2% (active) | -68.2% (active) | -8.9% (active) | -39.7% (active) | -63.4% (active) | -62.8% (active) | -65.3% (active) | 38.2% | -65% (active) | 38.7% | 45.1% | -77.2% (active)
CCCCCCCCOc1ccc(/C=N/Nc2cc(C)nc3ccc(Br)cc23)cc1 | 81.9% | 97.4% | 95.6% | 87.5% | 16.1% | 105% | 71.6% | 27.9% | 28.9% | 83.9% | 33.5% | 10.7% | 40.8% | 33.2% | 88.3% | 86.3% | 78.8% | 32.6% | 84% | 53.6%
COc1ccccc1/C(C)=N/NC(=O)CSc1nc2ccccc2c(=O)n1Cc1ccc(S(N)(=O)=O)cc1 | 96.7% | 95.5% | 90% | 93.5% | 100% | 105% | 82.1% | 95.2% | 97.3% | 119% | 108% | 98.2% | 103% | 96.6% | 95.9% | 89.2% | 93.9% | 94.4% | 95.4% | 108%
c1ccc2c(-c3nccs3)c[nH]c2c1 | 96.2% | 97% | 98% | 99.2% | 105% | 89.7% | 92.2% | 100% | 88.8% | 119% | 107% | 99.2% | 99.1% | 92.6% | 95% | 96.7% | 101% | 96.4% | 111% | 99.1%
